Inconclusive results are not listed. Entries that show only a call come without a potency. Active and inactive are the calls of the source. Calls come from the whole dose curve; as a rule, active = well fitted curve in the direction sought with a large enough effect; inconclusive = small, poorly fitted or top-dose-only effect, or another doubt; inactive = no such curve, though single readings can be large; an effect the other way counts as inactive or inconclusive.

Assay [1] addresses Glutathione peroxidase 1 (Homo sapiens) (UniProt P07203). The experiment in a line: Primary qHTS Assay for Inhibitors of Recombinant Selenoprotein Glutathione Peroxidase 1 (GPX1) (AID 1845191). Note: nearly all actives have a fitted effect of over 65% in size. Note: potency is the fitted concentration of half-maximal effect. Particulars: recombinant GPX1, GR-coupled NADPH fluorescence, 15 min; series mostly up to 48.8 µM. The essentials: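 GPX1 10 nM, GR 100 nM, GSH 1 mM, NADPH 0.5 mM, CHP 0.5 mM (final). 30-min cpd preincubation, RT. Ex340/Em450 read t=0, t=15 min.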
(In general: Quantitative high-throughput screening tests each substance at several concentrations.)

For assay [2], the target named is Phospholipid hydroperoxide glutathione peroxidase GPX4 (Homo sapiens) (UniProt P36969). As to the kind of experiment: Primary qHTS Assay for Inhibitors of Recombinant Selenoprotein Glutathione Peroxidase 4 (GPX4) (AID 1845192). Note: nearly all actives have a fitted effect of over 65% in size. Particulars: recombinant GPX4, GR-coupled NADPH fluorescence, 15 min; series mostly up to 50 µM. The essentials: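 qHTS, GR-coupled: GPX4 200 nM + cpd 30 min RT → GSH 1 mM, NADPH 0.5 mM, GR 100 nM → CHP 0.5 mM start; fluor 340/450 at t0 and t15 min; no-enzyme wells as control.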

Assay [3] has as its target Luciferin 4-monooxygenase (Photinus pyralis) (UniProt P08659). The experiment in a line: Primary firefly luciferase (FLuc) qHTS assay for identification of artifact compounds. (AID 1845220). Note: nearly all actives have a fitted effect of over 60% in size. The settings on record: purified firefly luciferase, luminescence, 5 min; series mostly up to 54.1 µM. A digest of the protocol: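 Reaction readout was CCD-imaged luminescence, taken 5 min after adding 10 nM purified firefly enzyme to compound-treated wells holding 10 uM luciferin and ATP in pH 7.6 buffer.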

A short description of assay [4]: Primary fluorescence-based thiol-reactive (MSTI) qHTS assay for identification of artifact compounds. (AID 1845221). Note: nearly all actives have a fitted effect of over 65% in size. Note: potency is the fitted concentration of half-maximal effect. The settings on record: MSTI thiol-reactivity probe, 1 h; series mostly up to 53.8 µM. A digest of the protocol: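 In PBS pH 7.4 with 2% DMSO, each compound met 4 uM MSTI for one hour at ambient temperature, shielded from light, before fluorescence detection.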

Phospholipid hydroperoxide glutathione peroxidase GPX4 (Homo sapiens), sequence (P36969 whole entry, looked up): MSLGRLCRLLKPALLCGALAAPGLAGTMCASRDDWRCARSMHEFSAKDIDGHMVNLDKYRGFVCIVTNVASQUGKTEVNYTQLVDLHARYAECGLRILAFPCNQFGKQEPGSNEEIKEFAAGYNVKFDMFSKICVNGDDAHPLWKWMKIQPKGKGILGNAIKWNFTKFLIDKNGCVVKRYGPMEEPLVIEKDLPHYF
Glutathione peroxidase 1 (Homo sapiens), sequence (P07203 whole entry, looked up): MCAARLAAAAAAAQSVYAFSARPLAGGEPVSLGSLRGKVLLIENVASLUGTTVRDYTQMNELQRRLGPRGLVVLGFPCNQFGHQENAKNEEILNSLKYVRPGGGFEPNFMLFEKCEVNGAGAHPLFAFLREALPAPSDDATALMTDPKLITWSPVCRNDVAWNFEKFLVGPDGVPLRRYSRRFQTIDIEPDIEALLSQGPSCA

With `NC1=NC(=O)N2CC12` (stereo unspecified), the Potency result in assay [1] and in assay [2] was “inactive” in each case.

For `C=CCC1=C(C)C(OC(=O)C2C(C=C(C)C)C2(C)C)CC1=O` (stereo unspecified), the Potency entry in assay [1] and in assay [2] was “inactive” each time.

Turning to `O=C(O)COc1ccccc1`, the Potency result in assay [1] and in assay [2] was “inactive” in each case.

With `CSCC[C@@H](NC(=O)[C@@H](Cc1ccccc1)NC(=O)CNC(=O)CNC(=O)[C@@H](N)Cc1ccc(O)cc1)C(=O)O`, the Potency entry in assay [1] and in assay [2] was “inactive” in each case.

For the compound `O=c1cccc2n1CC1CNC[C@H]2C1`, the Potency result in assay [1] and in assay [2] was “inactive” each time.

On to `CC(C)(O)C(=O)Nc1ccc([N+](=O)[O-])c(C(F)(F)F)c1`, for which the Potency result in assay [1] and in assay [2] was “inactive” in each case.

For `COc1ccc(C(=O)c2c(C)n(CCN3CCOCC3)c3cc(I)ccc23)cc1`, the Potency result in assay [1] and in assay [2] was “inactive” in each case.

With `C[C@]12N[C@H](Cc3ccccc31)c1ccccc12`, the Potency result in assay [1] and in assay [2] was “inactive” throughout.

As to `C[C@]12CC[C@@H]3[C@@H](CCC4=CC(=O)CC[C@@H]43)[C@@H]1CC[C@@H]2OC(=O)CCc1ccccc1`, the Potency entry in assay [1] and in assay [2] was “inactive” throughout.

For the compound `CC(C)[C@H]1C(=O)N[C@H](CO)Cc2c[nH]c3cccc(c23)N1C`, the Potency entry in assay [1] and in assay [2] was “inactive” throughout.

`O=C(O)[C@@H]1CCN1`: the Potency entry in assay [1] and in assay [2] was “inactive” in each case.

Turning to `CCCCCCCCCCCCCCCC[N+](C)(C)C`, the Potency result in assay [1] and in assay [2] was “inactive” throughout.

On to `O=C(O)Cc1cnc[nH]1`, for which the Potency result in assay [1] and in assay [2] was “inactive” throughout.

With `CCN1C[C@]2(OC(=O)c3ccccc3NC(C)=O)CC[C@H](OC)[C@@]34[C@H]5CC6[C@@H](OC)C[C@](O)(C(C[C@@H]23)[C@@H]14)[C@@]5(O)[C@@H]6OC`, the Potency entry in assay [1] and in assay [2] was “inactive” throughout.

With `Cc1cc(O)ccc1Cl`, the Potency entry in assay [1] and in assay [2] was “inactive” in each case.

With `O=C(Nc1ccncc1)C(=O)c1cn(Cc2ccc(Cl)cc2)c2ccccc12`, the Potency entry in assay [1] and in assay [2] was “inactive” in each case.

Take `N=c1c2c(-c3ccccc3)c(-c3ccccc3)n(Cc3ccccc3)c2ncn1C1CCC(O)CC1` (stereo unspecified): the Potency entry in assay [1] and in assay [2] was “inactive” in each case.

Take `CCOC(=O)c1c(C(C#N)=CN)c2ccc(Cl)c(Cl)c2n1C`: the Potency result in assay [1] and in assay [2] was “inactive” in each case.

With `CC[N+]1(CCOC(=O)C(O)(c2ccccc2)c2ccccc2)CCCCC1`, the Potency entry in assay [1] and in assay [2] was “inactive” throughout.

In the case of `NC(CP(=O)(O)O)C(=O)O` (stereo unspecified), the Potency entry in assay [1] and in assay [2] was “inactive” each time.

As for `C1CCC(NC2CCCCC2)CC1`, the Potency entry in assay [1] and in assay [2] was “inactive” in each case.

As for `C#CC1(O)CCC2C3CCC4=CC(=O)CCC4(C)C3CCC21C` (stereo unspecified), the Potency entry in assay [1] and in assay [2] was “inactive” each time.

As to `C[C@]12CC[C@H]3[C@@H](CCC4=CC(=O)CC[C@@]43C)[C@H]1CC[C@H]2OC(=O)CCC1CCCC1`, the Potency result in assay [1] and in assay [2] was “inactive” each time.

Turning to `COC(=O)c1cncn1C(C)c1ccccc1` (stereo unspecified), the Potency entry in assay [1] and in assay [2] was “inactive” in each case.

With `C[C@](O)(COc1ccc(C#N)cc1)C(=O)Nc1ccc(C#N)c(C(F)(F)F)c1`, the Potency result in assay [1] and in assay [2] was “inactive” throughout.

For `CN(C)NC(=O)CCC(=O)O`, the Potency entry in assay [1] and in assay [2] was “inactive” each time.

Consider `COCC1(CO)C(=O)C2CCN1CC2` (stereo unspecified), for which the Potency entry in assay [1] and in assay [2] was “inactive” in each case.

For `CCNC(=O)CC1N=C(c2ccc(Cl)cc2)c2cc(OC)ccc2-n2c(C)nnc21` (stereo unspecified), the Potency result in assay [1], in assay [2] and in assay [4] was “inactive” in each case. Besides, the call in assay [3] was inactive.

Consider `CCN1CCN(C(=O)Cc2ccc(Nc3ncc(F)c(Nc4ccc(C(=O)Nc5ccccc5Cl)cc4)n3)cc2)CC1`, for which the Potency result in assay [1], in assay [2] and in assay [4] was “inactive” in each case. Further, the compound was classed as inactive in assay [3].

In the case of `Cc1c(C(=O)Nc2cccc(C(F)(F)F)c2)cc(-c2ccccc2)n1CCCN1CCOCC1`, the Potency entry in assay [1], in assay [2] and in assay [4] was “inactive” throughout. The compound was called inactive in assay [3].

For `CC(C)N(CCNC(=O)CN1CCCC1=O)C(C)C`, the Potency result in assay [1], in assay [2] and in assay [4] was “inactive” throughout. Also, the compound was called inactive in assay [3].

For the compound `CN1CCN(c2ccc([N+](=O)[O-])c3no[n+]([O-])c23)CC1`, the Potency in assay [1] is 18.3 µM (active); in assay [4], 11.9 µM (active). Moreover, the Potency result in assay [2] was “inactive”. The result in assay [3] was inactive.

With `Clc1ccccc1C(c1ccccc1)(c1ccccc1)n1cccn1`, the Potency entry in assay [1] and in assay [2] was “inactive” throughout.

Turning to `CCOC(=O)Nc1ccc(NCc2ccc(F)cc2)cc1N`, the outcome in assay [3] was inactive. Also, in assay [4], the Potency was 1.19 µM (active).

Turning to `O=C(N[C@@H](COc1ccc2[nH]c(=O)[nH]c2c1)c1ccccc1)c1cccn(Cc2ccc(F)c(F)c2)c1=O`, the Potency entry in assay [1] and in assay [4] was “inactive” throughout. Also, in assay [3], the result was inactive.

`Cc1ccccc1-n1c(Cn2ncc3c(N)ncnc32)nc2cccc(C)c2c1=O`: the Potency result in assay [1], in assay [2] and in assay [4] was “inactive” each time. For the same compound, the compound was classed as inactive in assay [3].

For the compound `c1ccc2c(CN3CCNCC3)cccc2c1`, the Potency result in assay [1] and in assay [2] was “inactive” in each case.

For the compound `CN[C@@H]1Cc2cccc3[nH]c(=O)n(c23)C1`, the Potency result in assay [1] and in assay [2] was “inactive” each time.

In the case of `CC(=O)[O][Hg][c]1ccccc1`, the Potency result in assay [2] is “inactive”.

With `CC(N[C@H]1C[C@H]1c1ccccc1)c1ccc2c(c1)OCCO2` (stereo partly specified), the Potency entry in assay [2] and in assay [4] was “inactive” throughout. In assay [3], the compound was classed as inactive.

Take `O=C(O)CNC(=O)c1c(O)c2ccccc2n(Cc2ccccc2)c1=O`: the Potency result in assay [1] and in assay [2] was “inactive” each time. Further, the compound was called inactive in assay [3].

Values taken from PubChem BioAssay (NCATS).
